Data from PubChem BioAssay (EPA / NIEHS).
Results filed as inconclusive are left out. Active and inactive are the calls of the source. How the source made its calls: active means hit-call score of the fitted dose curve at least 0.9, where 1 is the maximum; inconclusive means response in the unintended direction; inactive means score below 0.9.

What was measured:
[1] = molecular target: Cellular tumor antigen p53 (Homo sapiens) (UniProt P04637); test: TOX21_p53_BLA_p2_ratio: Tox21 HCT-116 p53 Agonism Beta-lactamase Assay, Ratio, Phase 2 (AID 2283592)
Summary of the method: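 Plated HCT116 p53-bla cells (4000/well) received compound after 5 h, then 16 h at 37C/5% CO2. CCF4-AM added, 2 h RT. Ratio of 460 to 530 nm emission taken as the p53 reporter signal.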

[2] = TOX21_p53_BLA_p3_viability: Viability Assessment in the Tox21 HCT-116 p53 Agonism Beta-lactamase Assay, Phase 3 (AID 2283593);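 further: cells exposed to compound for 16 h before reading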
Summary of the method: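 Cellular ATP was quantified by CellTiter-Glo luminescence, read after 30 min at room temperature. Beforehand, HCT116 cells (4000/well) received compound 5 h post-seeding, 217-fold diluted from DMSO, then incubated 16 h at 37C.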

[3] = TOX21_p53_BLA_p4_viability: Viability Assessment in the Tox21 HCT-116 p53 Agonism Beta-lactamase Assay, Phase 4 (AID 2283597);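 further: hits lower the luminescence signal meaning cytotoxicity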
Summary of the method: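 Readout: ATP luminescence (CellTiter-Glo), measured 30 min after reagent addition at RT. The reagent followed a 2 h CCF4-AM incubation, and the cells had been exposed to compound for 16 h at 37C.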

[4] = molecular target: Cellular tumor antigen p53 (Homo sapiens) (UniProt P04637); test: TOX21_p53_BLA_p5_ratio: Tox21 HCT-116 p53 Agonism Beta-lactamase Assay, Ratio, Phase 5 (AID 2283599)
Summary of the method: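 Beta-lactamase reporter ratio (blue 460 nm over green 530 nm, 405 nm excitation) after 2 h CCF4-AM loading, in HCT-116 cells exposed 16 h at 37 C to compounds pinned at 217-fold dilution. Increases relative to DMSO baseline scored.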

[5] = molecular target: Cellular tumor antigen p53 (Homo sapiens) (UniProt P04637); test: TOX21_p53_BLA_p4_ratio: Tox21 HCT-116 p53 Agonism Beta-lactamase Assay, Ratio, Phase 4 (AID 2283601)
Summary of the method: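 Signal is the blue/green (460nm/530nm) ratio of cleaved versus uncleaved CCF4-AM substrate, read after 2 h substrate loading. Cells were HCT116 carrying the p53-responsive beta-lactamase reporter, dosed 16 h at 37C, 5% CO2; CellTiter-Glo measured in parallel.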

[6] = TOX21_p53_BLA_p5_viability: Viability Assessment in the Tox21 HCT-116 p53 Agonism Beta-lactamase Assay, Phase 5 (AID 2283600)
Summary of the method: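 Workflow: seed 4000 cells per well, wait 5 h, add compounds (DMSO, 217-fold dilution), incubate 16 h, load CCF4-AM 2 h, add CellTiter-Glo, read luminescence after 30 min.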

[7] = molecular target: Cellular tumor antigen p53 (Homo sapiens) (UniProt P04637); test: TOX21_p53_BLA_p3_ratio: Tox21 HCT-116 p53 Agonism Beta-lactamase Assay, Ratio, Phase 3 (AID 2283596)
Summary of the method: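 Cells were seeded at 4000/well, rested 5 h at 37C, then dosed with DMSO compound solutions (217-fold dilution) for 16 h. CCF4-AM substrate was loaded for 2 h at room temperature, and the 460/530 nm emission ratio was fitted for gain of signal versus DMSO.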

Measured: AC50

Cellular tumor antigen p53 (Homo sapiens), sequence (P04637 whole entry, looked up): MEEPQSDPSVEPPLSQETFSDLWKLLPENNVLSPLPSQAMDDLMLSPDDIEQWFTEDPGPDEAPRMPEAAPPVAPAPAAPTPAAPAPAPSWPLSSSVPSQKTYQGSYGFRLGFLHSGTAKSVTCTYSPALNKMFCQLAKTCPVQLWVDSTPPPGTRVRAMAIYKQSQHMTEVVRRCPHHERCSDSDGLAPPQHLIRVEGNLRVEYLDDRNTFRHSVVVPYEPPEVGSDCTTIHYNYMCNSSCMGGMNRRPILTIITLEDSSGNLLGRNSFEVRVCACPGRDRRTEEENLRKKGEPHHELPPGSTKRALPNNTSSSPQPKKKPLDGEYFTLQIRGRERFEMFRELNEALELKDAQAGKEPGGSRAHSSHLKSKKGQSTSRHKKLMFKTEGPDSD

CC(=O)OC(C(=O)c1ccccc1)c1ccccc1 (centres undefined)
not listed: [6] | [7]
inactive: all other assays above

c1cnccn1
inactive: [1] | [2] | [4] | [6]

CC(=O)CC(=O)c1ccccc1
not listed: [3] | [7]
inactive: all other assays above

FC(F)(F)c1ccc(Cl)cc1Cl
not listed: [6] | [7]
inactive: all other assays above

NS(=O)(=O)Cc1noc2ccccc12
inactive: [1] | [2] | [4] | [5]

OC(CCN1CCCCC1)(c1ccccc1)c1ccccc1
not listed: [7]
inactive: all other assays above

O=C(C=Cc1ccc(O)c(O)c1)O[C@@H]1C[C@](O)(C(=O)O)C[C@@H](O)[C@H]1O
not listed: [6] | [7]
inactive: all other assays above

O=C(O)c1ccccc1Nc1cc(Cl)ccc1C(=O)O
not listed: [7]
inactive: all other assays above

CCSc1ccc2c(c1)N(CCCN1CCN(C)CC1)c1ccccc1S2
not listed: [7]
inactive: all other assays above

COc1ccc(NC(C)=O)cc1
inactive: [1] | [2] | [3] | [6]

CC1=CC(=O)CC(C)(C)C1(O)/C=C/C(C)=C\C(=O)O (centres undefined)
not listed: [7]
inactive: all other assays above

NS(=O)(=O)c1ccc(NC(=O)CCC(=O)O)cc1
not listed: [7]
inactive: all other assays above

CC(=O)N(CC(O)CO)c1c(I)c(C(=O)NCC(O)CO)c(I)c(C(=O)NCC(O)CO)c1I (centres undefined)
inactive: [1] | [7] | [3]

Cc1cc2cc3c(C)cc(=O)oc3c(C)c2o1
inactive: [1] | [2] | [4] | [5]

CCOC(=O)C(C)C(C)=O (centres undefined)
not listed: [6] | [7]
inactive: all other assays above

CN(C)C(=O)CNC(=O)Cc1ccccc1
not listed: [6] | [7]
inactive: all other assays above

Cc1ccc2nc(-c3ccc(N)cc3)sc2c1S(=O)(=O)O
not listed: [6] | [7]
inactive: all other assays above

CCCCCCCCCCCCCCCBr
inactive: [1] | [2] | [3] | [6]

Cc1ccc2c(c1[N+](=O)[O-])C(=O)c1ccccc1C2=O
active: [1] 22.5 µM | [4] 20.3 µM | [5] 25.7 µM
inactive: [2] | [3] | [6]

ICCc1ccccc1
not listed: [6] | [7]
inactive: all other assays above

O=P(O)(O)OC(CO)CO
inactive: [1] | [2] | [3] | [6]

CC(=O)Nc1c(I)c(C(=O)O)c(I)c(N(C)C(C)=O)c1I
not listed: [7]
inactive: all other assays above

N[C@@H](Cc1cnc[nH]1)C(=O)O
inactive: [1] | [2] | [3] | [6]

Cc1[nH]c(=O)c(C#N)cc1-c1ccc2nccn2c1
not listed: [6] | [7]
inactive: all other assays above

CCOc1ccc(NC(=O)OC(C)C)cc1OCC
not listed: [6] | [7]
inactive: all other assays above

Oc1ccc(Cl)c2c1CCC2
not listed: [7]
inactive: all other assays above
